Measured values published in PubChem BioAssay AID1159580 (chemical genetic matrix, 2015).
Hit rate of the full screen: of about 5,500 compounds, about 2,000 (36%) were called active. Not shown: some 18% with an inconclusive outcome. The list shows a part of the results. A number with no mark means an inactive call. Rule as the data show it: active = normalized growth mostly below about 0.91 (no sharp cut-off); inconclusive = no clear call, values can overlap the other calls; inactive = mostly above about 0.92.

Test: chemical genetic growth profiling, strain panel (AID 1159580);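 also: tested at 20 µM; growth read once vehicle control cultures reached saturation at 30 °C; 1 = growth at the plate median or of vehicle wells; lower values mean less growth of the strain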
Conditions: growth OD
[1] = S. cerevisiae deletion strains, locus YJR075W, strain HOC1, hits give low values
[2] = S. cerevisiae deletion strains, locus YNL153C, strain GIM3, hits give low values
[3] = S. cerevisiae deletion strains, locus YPL055C, strain LGE1, hits give low values
[4] = S. cerevisiae deletion strains, locus YPL241C, strain CIN2, hits give low values
[5] = S. cerevisiae deletion strains, locus YDL101C, strain DUN1, hits give low values
[6] = S. cerevisiae deletion strains, locus YHR030C, strain SLT2, hits give low values

`COCC(=O)O[C@]1(CCN(C)CCCc2nc3ccccc3[nH]2)CCc2cc(F)ccc2[C@@H]1C(C)C` showed a normalized growth (S. cerevisiae deletion strains, locus YAL040C, strain CLN3, hits give low values) of 1, a normalized growth (S. cerevisiae deletion strains, locus YCL061C, strain MRC1 (second series), hits give low values) of 1 and a normalized growth (S. cerevisiae deletion strains, locus YDR363W, strain ESC2, hits give low values) of 1. The normalized growth (S. cerevisiae deletion strains, locus YER002W, strain NOP16, hits give low values) was 1.02, the normalized growth [1] was 0.967 and the normalized growth [2] was 0.941. The normalized growth (S. cerevisiae deletion strains, locus YNL175C, strain NOP13, hits give low values) was 1.03, the normalized growth (S. cerevisiae deletion strains, locus YNL197C, strain WHI3, hits give low values) was 1.04 and the normalized growth (S. cerevisiae deletion strains, locus YNL224C, strain SQS1, hits give low values) was 1.03. It also gave a normalized growth (S. cerevisiae deletion strains, locus YOR083W, strain WHI5 (second series), hits give low values) of 1.03, a normalized growth [3] of 0.929 and a normalized growth [4] of 0.985.
Molecule `O=C(CCSc1cccs1)Nc1cccc(C(F)(F)F)c1` has a normalized growth (S. cerevisiae deletion strains, locus YAR019C, strain CDC15, hits give low values) of 0.936, a normalized growth (S. cerevisiae deletion strains, locus YBL105C, strain PKC1, hits give low values) of 0.922 and a normalized growth (S. cerevisiae deletion strains, locus YBR135W, strain CKS1, hits give low values) of 0.929. It also gave a normalized growth (S. cerevisiae deletion strains, locus YBR136W, strain MEC1, hits give low values) of 0.911, a normalized growth (S. cerevisiae deletion strains, locus YBR160W, strain CDC28, hits give low values) of 0.926 and a normalized growth (S. cerevisiae deletion strains, locus YDL017W, strain CDC7, hits give low values) of 0.922. It also gave a normalized growth (S. cerevisiae deletion strains, locus YDL028C, strain MPS1, hits give low values) of 0.93, a normalized growth [5] of 0.921 and a normalized growth (S. cerevisiae deletion strains, locus YDL108W, strain KIN28, hits give low values) of 0.946. It also gave a normalized growth (S. cerevisiae deletion strains, locus YDL132W, strain cdc53, hits give low values) of 0.92, a normalized growth (S. cerevisiae deletion strains, locus YDL214C, strain PRR2, hits give low values) of 0.911 and a normalized growth (S. cerevisiae deletion strains, locus YDR052C, strain DBF4, hits give low values) of 0.948. The normalized growth (S. cerevisiae deletion strains, locus YDR054C, strain cdc34, hits give low values) was 0.916, the normalized growth (S. cerevisiae deletion strains, locus YDR226W, strain ADK1, hits give low values) was 0.93 and the normalized growth (S. cerevisiae deletion strains, locus YDR477W, strain SNF1, hits give low values) was 0.966. It also gave a normalized growth (S. cerevisiae deletion strains, locus YER123W, strain YCK3, hits give low values) of 0.915, a normalized growth (S. cerevisiae deletion strains, locus YER133W, strain GLC7, hits give low values) of 0.965 and a normalized growth (S. cerevisiae deletion strains, locus YFL009W, strain cdc4, hits give low values) of 0.945. For the same molecule, the normalized growth (S. cerevisiae deletion strains, locus YFL029C, strain CAK1, hits give low values) was 0.925, the normalized growth (S. cerevisiae deletion strains, locus YFR003C, strain YPI1, hits give low values) was 0.93 and the normalized growth (S. cerevisiae deletion strains, locus YFR019W, strain FAB1, hits give low values) was 0.931. For the same molecule, the normalized growth (S. cerevisiae deletion strains, locus YFR028C, strain CDC14, hits give low values) was 0.952, the normalized growth (S. cerevisiae deletion strains, locus YGR040W, strain KSS1, hits give low values) was 0.961 and the normalized growth (S. cerevisiae deletion strains, locus YGR052W, strain FMP48, hits give low values) was 0.952. For the same molecule, the normalized growth (S. cerevisiae deletion strains, locus YGR092W, strain DBF2, hits give low values) was 0.872, the normalized growth [6] was 0.84 (active) and the normalized growth (S. cerevisiae deletion strains, locus YHR079C, strain IRE1, hits give low values) was 0.853. The normalized growth (S. cerevisiae deletion strains, locus YHR082C, strain KSP1, hits give low values) was 0.884, the normalized growth (S. cerevisiae deletion strains, locus YHR205W, strain SCH9, hits give low values) was 0.807 and the normalized growth (S. cerevisiae deletion strains, locus YIL147C, strain SLN1, hits give low values) was 0.927. It also gave a normalized growth (S. cerevisiae deletion strains, locus YJL095W, strain BCK1, hits give low values) of 0.888, a normalized growth (S. cerevisiae deletion strains, locus YJL128C, strain PBS2, hits give low values) of 0.865 and a normalized growth (S. cerevisiae deletion strains, locus YJL157C, strain FAR1, hits give low values) of 0.949. The normalized growth (S. cerevisiae deletion strains, locus YJR016C, strain ILV3, hits give low values) was 0.92, the normalized growth (S. cerevisiae deletion strains, locus YJR066W, strain TOR1 (second series), hits give low values) was 0.992 and the normalized growth (S. cerevisiae deletion strains, locus YJR066W, strain TOR1, hits give low values) was 0.905. For the same molecule, the normalized growth (S. cerevisiae deletion strains, locus YKL048C, strain ELM1, hits give low values) was 0.92, the normalized growth (S. cerevisiae deletion strains, locus YKL067W, strain YNK1, hits give low values) was 0.927 and the normalized growth (S. cerevisiae deletion strains, locus YKL101W, strain HSL1, hits give low values) was 0.911. The normalized growth (S. cerevisiae deletion strains, locus YKL193C, strain SDS22, hits give low values) was 0.913, the normalized growth (S. cerevisiae deletion strains, locus YKL203C, strain TOR2, hits give low values) was 1.01 and the normalized growth (S. cerevisiae deletion strains, locus YLR113W, strain HOG1, hits give low values) was 0.711 (active). The normalized growth (S. cerevisiae deletion strains, locus YLR133W, strain CKI1, hits give low values) was 0.936, the normalized growth (S. cerevisiae deletion strains, locus YLR403W, strain SFP1, hits give low values) was 0.965 and the normalized growth (S. cerevisiae deletion strains, locus YML070W, strain DAK1, hits give low values) was 0.891. For the same molecule, the normalized growth (S. cerevisiae deletion strains, locus YMR001C, strain CDC5, hits give low values) was 0.924, the normalized growth (S. cerevisiae deletion strains, locus YMR205C, strain PFK2 (second series), hits give low values) was 0.913 and the normalized growth (S. cerevisiae deletion strains, locus YMR277W, strain FCP1, hits give low values) was 0.919. The normalized growth (S. cerevisiae deletion strains, locus YNL006W, strain LST8, hits give low values) was 0.938, the normalized growth (S. cerevisiae deletion strains, locus YNL020C, strain ARK1, hits give low values) was 0.923 and the normalized growth (S. cerevisiae deletion strains, locus YNL161W, strain CBK1, hits give low values) was 0.918. The normalized growth (S. cerevisiae deletion strains, locus YNL183C, strain NPR1, hits give low values) was 0.857, the normalized growth (S. cerevisiae deletion strains, locus YNL207W, strain RIO2, hits give low values) was 0.921 and the normalized growth (S. cerevisiae deletion strains, locus YNL222W, strain SSU72, hits give low values) was 0.923. It also gave a normalized growth (S. cerevisiae deletion strains, locus YNL307C, strain MCK1 (second series), hits give low values) of 0.88, a normalized growth (S. cerevisiae deletion strains, locus YOL078W, strain AVO1, hits give low values) of 0.917 and a normalized growth (S. cerevisiae deletion strains, locus YOL136C, strain PFK27, hits give low values) of 0.889. It also gave a normalized growth (S. cerevisiae deletion strains, locus YOR061W, strain CKA2, hits give low values) of 0.927, a normalized growth (S. cerevisiae deletion strains, locus YOR119C, strain RIO1, hits give low values) of 0.964 and a normalized growth (S. cerevisiae deletion strains, locus YOR231W, strain MKK1, hits give low values) of 0.854. It also gave a normalized growth (S. cerevisiae deletion strains, locus YOR329C, strain SCD5, hits give low values) of 0.921, a normalized growth (S. cerevisiae deletion strains, locus YPL031C, strain PHO85, hits give low values) of 0.961 and a normalized growth (S. cerevisiae deletion strains, locus YPL153C, strain RAD53, hits give low values) of 0.962. For the same molecule, the normalized growth (S. cerevisiae deletion strains, locus YPL204W, strain HRR25, hits give low values) was 0.953, the normalized growth (S. cerevisiae deletion strains, locus YPL209C, strain IPL1, hits give low values) was 0.92 and the normalized growth (S. cerevisiae deletion strains, locus YPL256C, strain CLN2, hits give low values) was 0.796 (active). For the same molecule, the normalized growth (S. cerevisiae deletion strains, locus YPR025C, strain CCL1, hits give low values) was 0.932, the normalized growth (S. cerevisiae deletion strains, locus YPR106W, strain ISR1, hits give low values) was 0.918 and the normalized growth (S. cerevisiae deletion strains, locus YPR111W, strain DBF20, hits give low values) was 0.901. It also gave a normalized growth (S. cerevisiae deletion strains, strain NNK1, hits give low values) of 0.888 and a normalized growth (S. cerevisiae deletion strains, strain TSCII, hits give low values) of 0.921.
Molecule `O=C(O)CCNC(=S)Nc1cccc(C(F)(F)F)c1` has a normalized growth (S. cerevisiae deletion strains, locus YAL013W, strain DEP1, hits give low values) of 0.998, a normalized growth (S. cerevisiae deletion strains, locus YBR229C, strain ROT2, hits give low values) of 1.01 and a normalized growth (S. cerevisiae deletion strains, locus YCL061C, strain MRC1, hits give low values) of 0.99. For the same molecule, the normalized growth [5] was 1.01, the normalized growth (S. cerevisiae deletion strains, locus YDL134C, strain PPH21, hits give low values) was 0.983 and the normalized growth (S. cerevisiae deletion strains, locus YDR150W, strain NUM1, hits give low values) was 1.03. The normalized growth (S. cerevisiae deletion strains, locus YEL061C, strain CIN8, hits give low values) was 1.02, the normalized growth (S. cerevisiae deletion strains, locus YGR078C, strain PAC10, hits give low values) was 1.01 and the normalized growth (S. cerevisiae deletion strains, locus YGR229C, strain SMI1, hits give low values) was 0.982. For the same molecule, the normalized growth [6] was 0.996, the normalized growth (S. cerevisiae deletion strains, locus YHR087W, strain rtc3, hits give low values) was 1.02 and the normalized growth (S. cerevisiae deletion strains, locus YJR043C, strain POL32, hits give low values) was 0.987. The normalized growth [1] was 0.997, the normalized growth (S. cerevisiae deletion strains, locus YLR039C, strain RIC1, hits give low values) was 0.976 and the normalized growth (S. cerevisiae deletion strains, locus YLR058C, strain SHM2 (second series), hits give low values) was 0.999. The normalized growth (S. cerevisiae deletion strains, locus YLR085C, strain ARP6, hits give low values) was 0.971, the normalized growth (S. cerevisiae deletion strains, locus YLR262C, strain YPT6, hits give low values) was 0.986 and the normalized growth (S. cerevisiae deletion strains, locus YML094W, strain GIM5, hits give low values) was 1.11. The normalized growth (S. cerevisiae deletion strains, locus YMR219W, strain ESC1, hits give low values) was 1, the normalized growth (S. cerevisiae deletion strains, locus YMR263W, strain SAP30, hits give low values) was 0.984 and the normalized growth [2] was 1.01. For the same molecule, the normalized growth (S. cerevisiae deletion strains, locus YNL298W, strain CLA4 (second series), hits give low values) was 0.985, the normalized growth (S. cerevisiae deletion strains, locus YNL322C, strain KRE1, hits give low values) was 1.01 and the normalized growth (S. cerevisiae deletion strains, locus YNR030W, strain Alg12, hits give low values) was 1.03. For the same molecule, the normalized growth [3] was 1.04, the normalized growth [4] was 0.918 and the normalized growth (S. cerevisiae deletion strains, locus YPR135W, strain CTF4, hits give low values) was 1.06. It also gave a normalized growth (S. cerevisiae strains, strain wild type, hits give low values) of 0.966.
